# From the antibiotic and cytotoxicity screens of Wong et al. (2023)
# Screen size: about 39,000 compounds; about 3,300 (8.5%) were called active. Many of the other results were omitted from the sample, so actives are more common in it than they were.
# Test system: HepG2
# Assay: cytotoxicity call (relative viability < 0.9)
# Details: 10 µM
row,SMILES,cytotoxicity call
1,C[C@H]1CN([C@@H](C)CO)C(=O)c2cc(NC(=O)NC3CCCCC3)ccc2O[C@@H]1CN(C)S(=O)(=O)c1cn(C)cn1,inactive
2,C[C@@H]1CN([C@@H](C)CO)C(=O)Cc2cc(NC(=O)Nc3ccccc3)ccc2O[C@@H]1CN(C)Cc1ccc(-c2ccccc2)cc1,inactive
3,Cc1cc(C2(c3cc(C)c(N)c(C)c3)CCCCC2)cc(C)c1N,active
4,C[C@@H]1CN([C@H](C)CO)C(=O)c2cc(NS(=O)(=O)c3ccc(F)cc3)ccc2O[C@H]1CN(C)S(C)(=O)=O,inactive
5,C[C@@H]1CN([C@@H](C)CO)C(=O)c2cccc(NC(=O)Nc3ccccc3)c2O[C@H]1CN(C)Cc1ccc(C(F)(F)F)cc1,inactive
6,C[C@@H]1CN([C@@H](C)CO)C(=O)c2cc(NC(=O)CCCN(C)C)ccc2O[C@H]1CN(C)S(=O)(=O)c1ccc(F)cc1,inactive
7,COc1ccc(NC(=O)Nc2ccc3c(c2)CC(=O)N([C@@H](C)CO)C[C@@H](C)[C@H](CN(C)C(=O)Nc2cccc4ccccc24)O3)cc1,inactive
8,C[C@H]1CN([C@@H](C)CO)C(=O)c2cccc(NC(=O)c3ccc(-c4nccs4)cc3)c2O[C@H]1CN(C)Cc1ccc(C(=O)Nc2ccccc2N)cc1,inactive
9,C[C@H](CO)N1C[C@H](C)[C@@H](CN(C)C)OCCCC[C@H](C)Oc2ccc(NC(=O)Nc3cccc4ccccc34)cc2C1=O,inactive
10,C[C@H](CO)N1C[C@H](C)[C@H](CN(C)S(=O)(=O)c2ccc(F)cc2)Oc2c(NS(=O)(=O)c3ccccc3)cccc2C1=O,inactive
11,Cc1c2oc3c(C)ccc(C(=O)N[C@@H]4C(=O)N[C@H](C(C)C)C(=O)N5CCC[C@H]5C(=O)N(C)CC(=O)N(C)[C@@H](C(C)C)C(=O)O[C@@H]4C)c3nc-2c(C(=O)N[C@@H]2C(=O)N[C@H](C(C)C)C(=O)N3CCC[C@H]3C(=O)N(C)CC(=O)N(C)[C@@H](C(C)C)C(=O)O[C@@H]2C)c(N)c1=O,active
12,C[C@H]1CN([C@@H](C)CO)C(=O)c2cccc(NS(=O)(=O)c3ccc(Cl)cc3)c2O[C@H]1CN(C)C(=O)Nc1ccc(C(F)(F)F)cc1,inactive
13,Cn1cnc(CN)c1,inactive
14,COc1ccc(S(=O)(=O)Nc2ccc3c(c2)C(=O)N([C@@H](C)CO)C[C@@H](C)[C@H](CN(C)C(=O)Nc2c(C)noc2C)OCCCC[C@@H](C)O3)cc1,inactive
15,CN[C@H]1CCS(=O)(=O)C1,inactive
16,CO[C@H]1CN(C)C(=O)c2cc(NC(=O)Nc3ccccc3)ccc2OC[C@H](C)N(C(=O)CN(C)C)C[C@H]1C,inactive
17,COc1ccc(COC[C@]23NC(=O)N(C(=O)c4ccccc4)[C@H](c4ccccc4O2)[C@H]3CO[Si](C)(C)C(C)(C)C)cc1,inactive
18,CC(C)CC#Cc1cnc2c(c1)C(=O)N([C@@H](C)CO)C[C@H](C)[C@@H](CN(C)C(=O)CN1CCOCC1)O2,inactive
19,O=C(NCCCn1ccnc1)C(=O)NC[C@H]1OCCN1S(=O)(=O)c1ccc(F)cc1,inactive
20,COc1ccc(cc1)NC(=O)N1CC[C@]2(CC1)CN([C@@H](CO)c1[nH]c3cc(ccc3c12)OC)C(=O)CN1CCOCC1,inactive
21,Cc1ccc(S(=O)(=O)N2C[C@H](O)COC[C@@H]3O[C@@H](CC(=O)N4CCc5ccccc5C4)CC[C@H]32)cc1,inactive
22,C[C@@H]1CCCCO[C@H](CN(C)Cc2ccccc2)[C@H](C)CN([C@H](C)CO)C(=O)c2cc(NC(=O)Nc3ccc(C(F)(F)F)cc3)ccc2O1,active

row,SMILES,cytotoxicity call
1,CC(C)C[C@@H]1NC(=O)[C@@H]2C[C@H](C(=O)NCCCCCNC(=O)CS)[C@H](c3cccc(OCCO)c3)N2C1=O,inactive
2,CCNC(=O)C[C@H]1CC[C@@H](NC(=O)C2CC2)[C@@H](CO)O1,inactive
3,COc1ccc(S(=O)(=O)N(C)C[C@H]2Oc3ccc(NC(=O)Nc4c(C)noc4C)cc3CC(=O)N([C@@H](C)CO)C[C@@H]2C)cc1,inactive
4,COc1ccc(S(=O)(=O)Nc2ccc3c(c2)C(=O)N([C@H](C)CO)C[C@H](C)[C@H](CN(C)S(=O)(=O)c2c(C)noc2C)O3)cc1,inactive
5,O=C(C[C@@H]1CC[C@H]2[C@@H](COC[C@H](O)CN2C(=O)c2ccccn2)O1)NC1CCC1,inactive
6,C[C@@H]1CN([C@@H](C)CO)C(=O)CCCn2cc(nn2)CO[C@H]1CN(C)C(=O)Nc1ccc(N2CCCCC2)cc1,inactive
7,CCC(=O)N(C)C[C@H]1Oc2ncc(C#C[C@H](C)O)cc2C(=O)N([C@H](C)CO)C[C@@H]1C,inactive
8,C[C@H]1CN([C@@H](C)CO)C(=O)Cc2cc(NC(=O)Nc3cccc4ccccc34)ccc2O[C@@H]1CN(C)Cc1ccc(-c2ccccc2)cc1,inactive
9,Cc1ccc(-c2ncns2)cc1,inactive
10,O=c1[nH]c(=O)n([C@H]2C[C@H](O)[C@@H](CO)O2)cc1C(F)(F)F,active
11,COc1ccc(S(=O)(=O)Nc2ccc3c(c2)CC(=O)N([C@H](C)CO)C[C@H](C)[C@H](CN(C)Cc2ccc(Oc4ccccc4)cc2)O3)cc1,active
12,COc1ccc(S(=O)(=O)N(C)C[C@H]2OCCCC[C@H](C)Oc3ccc(NC(=O)Nc4c(C)noc4C)cc3C(=O)N([C@@H](C)CO)C[C@H]2C)cc1,active
13,CO[C@@H]1CN(C)C(=O)c2ccc(NC(=O)Nc3ccccc3)cc2OC[C@H](C)N(C(=O)CN(C)C)C[C@@H]1C,inactive
14,C[C@@H]1CCCCO[C@H](CN(C)C(=O)Nc2ccc(C(F)(F)F)cc2)[C@H](C)CN([C@H](C)CO)C(=O)c2cc(NS(=O)(=O)c3cn(C)cn3)ccc2O1,inactive
15,C[C@@H]1CCCCO[C@H](CN(C)Cc2ccc(C(F)(F)F)cc2)[C@H](C)CN([C@H](C)CO)C(=O)c2cc(NC(=O)Cc3ccccc3)ccc2O1,active
16,Cn1cnc(S(=O)(=O)N[C@@H]2CC[C@H](CC(=O)Nc3ccccc3)O[C@H]2CO)c1,inactive
17,Cc1ccc(S(=O)(=O)Nc2ccc3c(c2)C(=O)N([C@@H](C)CO)C[C@@H](C)[C@@H](CN(C)Cc2ccc(C(F)(F)F)cc2)OCCCC[C@@H](C)O3)cc1,active
18,O=C(C[C@H]1CC[C@H]2[C@@H](COC[C@@H](O)CN2C(=O)Nc2ccc(Cl)c(Cl)c2)O1)NCc1ccncc1,inactive
19,COc1cccc([C@@H](NC(=O)C2CCN(Cc3ccc(Oc4ccccc4)cc3)CC2)c2ccccn2)c1,inactive
20,C[C@H]1CN([C@@H](C)CO)C(=O)c2cc(-c3cncnc3)cnc2O[C@H]1CN(C)C(=O)CN1CCOCC1,inactive
21,COc1ccccc1C#Cc1ccc2c(c1)O[C@H](CN(C)Cc1cccnc1)[C@@H](C)CN([C@H](C)CO)S2(=O)=O,active
22,C[C@@H]1CCCCO[C@H](CN(C)C(=O)CCCN(C)C)[C@@H](C)CN([C@@H](C)CO)C(=O)c2cc(NC(=O)Nc3ccc(F)cc3)ccc2O1,inactive

row,SMILES,cytotoxicity call
1,COc1ccc(NC(=O)Nc2ccc3c(c2)CC(=O)N([C@@H](C)CO)C[C@H](C)[C@@H](CN(C)Cc2ccc(C(=O)Nc4ccccc4N)cc2)O3)cc1,inactive
2,CCNC(=O)[C@@H]1CCCN1C(=O)[C@H](CCCN=C(N)N)NC(=O)[C@H](CC(C)C)NC(=O)[C@@H](Cc1c[nH]c2ccccc12)NC(=O)[C@H](Cc1ccc(O)cc1)NC(=O)[C@H](CO)NC(=O)[C@H](Cc1c[nH]c2ccccc12)NC(=O)[C@H](Cc1c[nH]cn1)NC(=O)[C@@H]1CCC(=O)N1,inactive
3,CCOC(=O)c1c(CN2CCN(c3ccccc3C)CC2)n(-c2ccccc2)c2cc(Br)c(O)cc12,inactive
4,CCOC(=O)c1cccc(N)c1.CS(=O)(=O)O,inactive
5,CC(=O)OC1CCC2(C)C(CCC3C2CC(=O)C2(C)C3CC3OC4(CCC(C)CO4)C(C)C32)C1 (stereo not given),inactive
6,C[C@@H]1CN([C@@H](C)CO)C(=O)c2cc(NC(=O)C3CCCCC3)ccc2O[C@H]1CN(C)Cc1ccc(Cl)c(Cl)c1,inactive
7,C[C@@H]1CCCCO[C@@H](CN(C)Cc2ccccc2)[C@H](C)CN([C@@H](C)CO)C(=O)c2cc(NC(=O)Nc3ccc(C(F)(F)F)cc3)ccc2O1,active
8,Cn1c(CC#N)n[nH]c1=S,inactive
9,C[C@H]1CN([C@@H](C)CO)C(=O)c2cccc(NC(=O)CCCCCC(=O)Nc3ccccc3N)c2O[C@@H]1CN(C)CC1CCCCC1,active
10,C[C@@H]1CN([C@H](C)CO)C(=O)Cc2cc(NC(=O)Cc3ccccc3)ccc2O[C@H]1CN(C)Cc1ccc(Oc2ccccc2)cc1,inactive
11,N[C@@H](Cc1ccc(F)cc1)C(=O)O,inactive
12,COC1=CC(=O)c2ccccc2C1=O,inactive
13,C[C@H]1CCCCO[C@H](CN(C)S(=O)(=O)c2ccc(Cl)cc2)[C@@H](C)CN([C@@H](C)CO)C(=O)c2cc(NS(=O)(=O)c3ccc(F)cc3)ccc2O1,active
14,Cc1ccc(S(=O)(=O)N(C)C[C@H]2Oc3c(NS(C)(=O)=O)cccc3C(=O)N([C@@H](C)CO)C[C@@H]2C)cc1,inactive
15,Cc1noc(C)c1S(=O)(=O)Nc1cccc2c1O[C@@H](CN(C)Cc1ccccc1)[C@@H](C)CN([C@H](C)CO)C2=O,inactive
16,C[C@H]1CN([C@@H](C)CO)C(=O)Cc2cc(NC(=O)Cn3cnnn3)ccc2O[C@@H]1CN(C)S(=O)(=O)c1ccc(F)cc1,inactive
17,Nc1cc(=O)nc(N)[nH]1,inactive
18,COc1ccccc1-c1ccc2n(c1=O)C[C@H]1[C@H](CO)[C@@H](C(=O)NCC3CC3)N(S(C)(=O)=O)[C@@H]21,inactive
19,C[C@H](CO)N1C[C@H](C)[C@@H](CN(C)Cc2ccc(Oc3ccccc3)cc2)Oc2cc(Br)ccc2S1(=O)=O,inactive
20,C[C@H](CO)N1C[C@H](C)[C@@H](CN(C)S(=O)(=O)c2ccc(Cl)cc2)OCCCC[C@H](C)Oc2ccc(NC(=O)CCC(F)(F)F)cc2C1=O,inactive
21,C[C@H]1CCCCO[C@@H](CN(C)S(=O)(=O)c2ccccc2)[C@@H](C)CN([C@@H](C)CO)C(=O)c2cc(NC(=O)NC3CCCCC3)ccc2O1,inactive
